Targets with a hit are over-represented here; the source holds about 7,900 in all. About 0.6% of all pairs of compound and target were hits.
What was measured:
Experiment in all cases: log2 fold change, soluble protein after heating vs DMSO (PISA); higher = thermal stabilisation; K562 cells, 10 uM, 30 min; active = over 0.2 and 3.5 SD of the protein, either way, in both replicates (recomputed)
[1] = compound: CN1CCN(CCOc2cc(OC3CCOCC3)c3c(Nc4c(Cl)ccc5c4OCO5)ncnc3c2)CC1 [saracatinib]
Outline: (§1)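 Soluble protein was quantified by TMTpro 16plex LC-MS/MS after channel sums were equalised. It was obtained as the supernatant after 21,000xg for 90 min from pooled aliquots of K562 cells (2×10^6 cells/mL, 10 μM compound, 30 min) heated for 3 min across 48°C-58°C and extracted in PBS with 0.5% NP-40 at 4°C. Thermal stability values are relative to control samples and come from duplicates. They are given as log2 fold changes.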

[2] = compound: CN1CCN(c2nc(C3=C(c4c[nH]c5ccccc45)C(=O)NC3=O)c3ccccc3n2)CC1 [sotrastaurin]
Outline: as §1

[3] = compound: CN1CC[C@H](c2c(O)cc(O)c3c(=O)cc(-c4ccccc4Cl)oc23)[C@H](O)C1 [alvocidib]
Outline: as §1

[4] = compound: CN1CCc2c(c3ccccc3n2Cc2ccc(C(=O)NO)cc2)C1 [Tubastatin A]
Outline: as §1

[5] = compound: CNC(=O)C1=CC=CC=C1NC2=NC(=NC=C2Cl)NC3=C(C=C(C=C3)N4CCOCC4)OC
Outline: as §1

[6] = compound: CNC(=O)c1ccc(Nc2ncc(C(F)(F)F)c(NCc3nccnc3N(C)S(C)(=O)=O)n2)cc1 [defactinib]
Outline: as §1

[7] = compound: CNCc1ccc(-c2[nH]c3cc(F)cc4c3c2CCNC4=O)cc1 [rucaparib]
Outline: as §1

[8] = compound: CNc1nc(-c2ccc3c(N)n[nH]c3c2)cc(N2C[C@@H](C(=O)NC3CCCCC3)CC[C@H]2C)n1
Outline: as §1

[9] = compound: COC(=O)N[C@@H](C)CNc1nccc(-c2cn(C(C)C)nc2-c2cc(Cl)cc(NS(C)(=O)=O)c2F)n1 [encorafenib]
Outline: as §1

[10] = compound: COC(=O)[C@H](CCSC)NC(=O)C1=C(C=C(C=C1)NC[C@H](CS)N)C2=CC=CC=C2
Outline: as §1

Measured: log2 fold change

USP15 (UniProt Q9Y4E8)
inactive: [1] -0.013 | [2] -0.093 | [3] -0.069 | [4] 0.014 | [5] 0.049 | [6] -0.093 | [7] 0.032 | [8] 0.019 | [9] 0.061 | [10] -0.031

TNPO2 (UniProt O14787)
inactive: [1] 0.066 | [2] -0.055 | [3] -0.188 | [4] 0.03 | [5] 0.013 | [6] -0.188 | [7] -0.051 | [8] 0.054 | [9] 0.133 | [10] -0.079

UFM1 (UniProt P61960)
inactive: [1] 0.028 | [2] -0.004 | [3] -0.262 | [4] 0.097 | [5] 0.026 | [6] -0.066 | [7] -0.119 | [8] -0.013 | [9] 0.029 | [10] -0.031

UXT isoform 2 (UniProt Q9UBK9)
inactive: [1] 0.031 | [2] -0.056 | [3] -0.01 | [4] 0.077 | [5] -0.191 | [6] 0 | [7] 0.049 | [8] -0.027 | [9] -0.018 | [10] -0.078

WASHC2A (UniProt Q641Q2)
inactive: [1] 0.013 | [2] 0.001 | [3] 0.052 | [4] 0.016 | [5] 0.015 | [6] 0.01 | [7] 0.045 | [8] -0.039 | [9] 0.019 | [10] 0.017

TP53BP1 isoform 2 (UniProt Q12888)
inactive: [1] 0.01 | [2] -0.112 | [3] -0.081 | [4] 0.116 | [5] 0.061 | [6] -0.073 | [7] 0.025 | [8] -0.022 | [9] 0.059 | [10] 0.036

WEE1 (UniProt P30291)
Chain of UniProt P30291 (P30291 whole entry, looked up): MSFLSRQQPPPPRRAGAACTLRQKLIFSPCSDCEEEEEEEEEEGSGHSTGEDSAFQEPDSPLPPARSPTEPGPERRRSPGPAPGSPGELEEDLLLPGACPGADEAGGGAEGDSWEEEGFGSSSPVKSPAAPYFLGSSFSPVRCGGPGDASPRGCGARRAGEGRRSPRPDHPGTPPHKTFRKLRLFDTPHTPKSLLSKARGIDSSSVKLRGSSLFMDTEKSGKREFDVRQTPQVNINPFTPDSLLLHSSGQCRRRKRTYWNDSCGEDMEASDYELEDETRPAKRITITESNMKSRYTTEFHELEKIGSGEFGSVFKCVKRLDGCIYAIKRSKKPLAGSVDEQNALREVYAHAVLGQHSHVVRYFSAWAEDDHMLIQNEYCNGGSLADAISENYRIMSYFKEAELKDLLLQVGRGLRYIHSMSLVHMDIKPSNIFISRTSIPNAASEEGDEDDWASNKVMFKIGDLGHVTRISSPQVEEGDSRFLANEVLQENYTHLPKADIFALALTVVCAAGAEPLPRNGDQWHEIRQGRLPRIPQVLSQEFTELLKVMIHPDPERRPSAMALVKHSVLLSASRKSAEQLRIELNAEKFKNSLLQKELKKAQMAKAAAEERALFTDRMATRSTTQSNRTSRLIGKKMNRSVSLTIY
inactive: [1] 0.068 | [2] 0.007 | [3] 0.084 | [4] 0.117 | [5] 0.075 | [6] -0.029 | [8] -0.052 | [10] 0.082

TOM1L1 (UniProt O75674)
inactive: [1] -0.003 | [2] 0.019 | [3] -0.046 | [4] -0.066 | [5] -0.043 | [6] -0.042 | [7] -0.02 | [8] -0.026 | [9] -0.042 | [10] -0.041

TMEM214 (UniProt Q6NUQ4)
inactive: [1] -0.04 | [2] 0.068 | [3] 0.009 | [4] 0.062 | [5] -0.002 | [6] -0.04 | [7] 0.121 | [8] 0.03 | [9] 0.041 | [10] -0.039

WRB (UniProt O00258)
inactive: [1] -0.007 | [2] 0.075 | [3] 0.034 | [4] -0.051 | [5] -0.048 | [6] 0.073 | [7] -0.003 | [8] -0.014 | [9] -0.057 | [10] 0.023

TRMT10C (UniProt Q7L0Y3)
inactive: [1] -0.129 | [2] -0.013 | [3] -0.126 | [4] -0.064 | [5] -0.024 | [6] -0.055 | [7] -0.011 | [8] 0.042 | [9] 0.041 | [10] -0.056

TMEM161A (UniProt Q9NX61)
Chain of UniProt Q9NX61 (Q9NX61 whole entry, looked up): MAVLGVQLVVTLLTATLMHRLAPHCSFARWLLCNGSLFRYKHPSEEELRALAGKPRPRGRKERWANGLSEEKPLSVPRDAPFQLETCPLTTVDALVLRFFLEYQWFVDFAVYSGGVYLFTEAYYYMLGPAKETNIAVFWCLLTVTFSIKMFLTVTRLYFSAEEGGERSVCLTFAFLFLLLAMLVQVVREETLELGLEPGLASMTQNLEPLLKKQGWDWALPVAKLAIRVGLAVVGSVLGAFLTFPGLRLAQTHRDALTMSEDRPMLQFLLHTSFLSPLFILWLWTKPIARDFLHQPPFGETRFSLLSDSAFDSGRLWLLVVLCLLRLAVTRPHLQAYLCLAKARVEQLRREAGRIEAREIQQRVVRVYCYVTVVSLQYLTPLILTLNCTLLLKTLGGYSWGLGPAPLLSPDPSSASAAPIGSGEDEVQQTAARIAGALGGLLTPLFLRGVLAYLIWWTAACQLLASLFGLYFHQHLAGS
inactive: [1] 0.011 | [2] 0.027 | [3] -0.027 | [4] 0.039 | [5] -0.108 | [6] 0.03 | [7] -0.106 | [8] -0.029 | [9] 0.106 | [10] 0.058

TRAPPC11 (UniProt Q7Z392)
inactive: [1] -0.043 | [2] -0.041 | [3] -0.085 | [4] 0 | [5] -0.028 | [6] -0.075 | [7] 0.051 | [8] -0.027 | [9] 0.035 | [10] -0.031

XPOT (UniProt O43592)
inactive: [1] 0.017 | [2] -0.102 | [3] -0.023 | [4] 0.026 | [5] 0.076 | [6] -0.022 | [7] 0.005 | [8] -0.116 | [9] 0.076 | [10] -0.044

VPS16 (UniProt Q9H269)
inactive: [1] 0.026 | [2] -0.171 | [3] -0.028 | [4] -0.001 | [5] -0.071 | [6] -0.042 | [7] -0.049 | [8] -0.054 | [9] 0.196 | [10] -0.022

TMEM219 (UniProt Q86XT9)
inactive: [1] 0.261 | [2] 0.03 | [3] -0.12 | [4] -0.059 | [5] -0.016 | [6] -0.185 | [8] 0.176 | [10] -0.093

TNPO3 (UniProt Q9Y5L0)
inactive: [1] 0.034 | [2] -0.075 | [3] -0.114 | [4] -0.03 | [5] -0.011 | [6] -0.067 | [7] 0 | [8] -0.013 | [9] 0.032 | [10] -0.003

WDR62 isoform 4 (UniProt O43379)
inactive: [1] -0.025 | [2] 0.037 | [3] -0.074 | [4] 0.027 | [5] -0.165 | [6] -0.06 | [7] -0.035 | [8] 0.017 | [9] 0.015 | [10] 0.014

UBAP2L isoform 1 (UniProt Q14157)
inactive: [1] -0.001 | [2] 0.063 | [3] -0.092 | [4] -0.016 | [5] 0.038 | [6] -0.02 | [7] -0.017 | [8] -0.073 | [9] -0.014 | [10] -0.015

WDR43 (UniProt Q15061)
inactive: [1] 0.031 | [2] 0.014 | [3] 0.062 | [4] -0.045 | [5] 0.001 | [6] 0.101 | [7] 0.07 | [8] -0.002 | [9] -0.009 | [10] -0.007

TRIM5 (UniProt Q9C035)
inactive: [1] -0.429 | [2] 0.103 | [3] -0.048 | [4] -0.102 | [5] -0.093 | [6] -0.108 | [8] -0.017 | [10] 0.019

TMEM8A (UniProt Q9HCN3)
inactive: [1] 0.059 | [2] -0.099 | [3] -0.009 | [4] 0.108 | [5] -0.042 | [6] -0.039 | [7] 0.004 | [8] 0.02 | [9] 0.037 | [10] -0.191

UBE2D1 (UniProt P51668)
inactive: [1] 0.03 | [2] 0.056 | [3] -0.055 | [4] -0.058 | [5] -0.035 | [6] -0.016 | [7] 0.006 | [8] -0.105 | [9] 0.01 | [10] -0.047

VPS50 (UniProt Q96JG6)
inactive: [1] -0.108 | [2] -0.089 | [3] -0.07 | [4] 0.036 | [5] 0.04 | [6] -0.11 | [7] 0.033 | [8] -0.012 | [9] 0.1 | [10] -0.022

UBE2J1 (UniProt Q9Y385)
inactive: [1] 0.019 | [2] -0.016 | [3] -0.073 | [4] 0.26 | [5] -0.046 | [6] -0.133 | [7] 0.048 | [8] 0.204 | [9] 0.001 | [10] 0.035

ULBP1 (UniProt Q9BZM6)
inactive: [1] -0.027 | [2] -0.175 | [3] 0.005 | [4] 0.016 | [5] -0.096 | [6] 0.064 | [8] 0.07 | [10] 0.048

VPS13B (UniProt Q7Z7G8)
Chain of UniProt Q7Z7G8 (Q7Z7G8 whole entry, looked up): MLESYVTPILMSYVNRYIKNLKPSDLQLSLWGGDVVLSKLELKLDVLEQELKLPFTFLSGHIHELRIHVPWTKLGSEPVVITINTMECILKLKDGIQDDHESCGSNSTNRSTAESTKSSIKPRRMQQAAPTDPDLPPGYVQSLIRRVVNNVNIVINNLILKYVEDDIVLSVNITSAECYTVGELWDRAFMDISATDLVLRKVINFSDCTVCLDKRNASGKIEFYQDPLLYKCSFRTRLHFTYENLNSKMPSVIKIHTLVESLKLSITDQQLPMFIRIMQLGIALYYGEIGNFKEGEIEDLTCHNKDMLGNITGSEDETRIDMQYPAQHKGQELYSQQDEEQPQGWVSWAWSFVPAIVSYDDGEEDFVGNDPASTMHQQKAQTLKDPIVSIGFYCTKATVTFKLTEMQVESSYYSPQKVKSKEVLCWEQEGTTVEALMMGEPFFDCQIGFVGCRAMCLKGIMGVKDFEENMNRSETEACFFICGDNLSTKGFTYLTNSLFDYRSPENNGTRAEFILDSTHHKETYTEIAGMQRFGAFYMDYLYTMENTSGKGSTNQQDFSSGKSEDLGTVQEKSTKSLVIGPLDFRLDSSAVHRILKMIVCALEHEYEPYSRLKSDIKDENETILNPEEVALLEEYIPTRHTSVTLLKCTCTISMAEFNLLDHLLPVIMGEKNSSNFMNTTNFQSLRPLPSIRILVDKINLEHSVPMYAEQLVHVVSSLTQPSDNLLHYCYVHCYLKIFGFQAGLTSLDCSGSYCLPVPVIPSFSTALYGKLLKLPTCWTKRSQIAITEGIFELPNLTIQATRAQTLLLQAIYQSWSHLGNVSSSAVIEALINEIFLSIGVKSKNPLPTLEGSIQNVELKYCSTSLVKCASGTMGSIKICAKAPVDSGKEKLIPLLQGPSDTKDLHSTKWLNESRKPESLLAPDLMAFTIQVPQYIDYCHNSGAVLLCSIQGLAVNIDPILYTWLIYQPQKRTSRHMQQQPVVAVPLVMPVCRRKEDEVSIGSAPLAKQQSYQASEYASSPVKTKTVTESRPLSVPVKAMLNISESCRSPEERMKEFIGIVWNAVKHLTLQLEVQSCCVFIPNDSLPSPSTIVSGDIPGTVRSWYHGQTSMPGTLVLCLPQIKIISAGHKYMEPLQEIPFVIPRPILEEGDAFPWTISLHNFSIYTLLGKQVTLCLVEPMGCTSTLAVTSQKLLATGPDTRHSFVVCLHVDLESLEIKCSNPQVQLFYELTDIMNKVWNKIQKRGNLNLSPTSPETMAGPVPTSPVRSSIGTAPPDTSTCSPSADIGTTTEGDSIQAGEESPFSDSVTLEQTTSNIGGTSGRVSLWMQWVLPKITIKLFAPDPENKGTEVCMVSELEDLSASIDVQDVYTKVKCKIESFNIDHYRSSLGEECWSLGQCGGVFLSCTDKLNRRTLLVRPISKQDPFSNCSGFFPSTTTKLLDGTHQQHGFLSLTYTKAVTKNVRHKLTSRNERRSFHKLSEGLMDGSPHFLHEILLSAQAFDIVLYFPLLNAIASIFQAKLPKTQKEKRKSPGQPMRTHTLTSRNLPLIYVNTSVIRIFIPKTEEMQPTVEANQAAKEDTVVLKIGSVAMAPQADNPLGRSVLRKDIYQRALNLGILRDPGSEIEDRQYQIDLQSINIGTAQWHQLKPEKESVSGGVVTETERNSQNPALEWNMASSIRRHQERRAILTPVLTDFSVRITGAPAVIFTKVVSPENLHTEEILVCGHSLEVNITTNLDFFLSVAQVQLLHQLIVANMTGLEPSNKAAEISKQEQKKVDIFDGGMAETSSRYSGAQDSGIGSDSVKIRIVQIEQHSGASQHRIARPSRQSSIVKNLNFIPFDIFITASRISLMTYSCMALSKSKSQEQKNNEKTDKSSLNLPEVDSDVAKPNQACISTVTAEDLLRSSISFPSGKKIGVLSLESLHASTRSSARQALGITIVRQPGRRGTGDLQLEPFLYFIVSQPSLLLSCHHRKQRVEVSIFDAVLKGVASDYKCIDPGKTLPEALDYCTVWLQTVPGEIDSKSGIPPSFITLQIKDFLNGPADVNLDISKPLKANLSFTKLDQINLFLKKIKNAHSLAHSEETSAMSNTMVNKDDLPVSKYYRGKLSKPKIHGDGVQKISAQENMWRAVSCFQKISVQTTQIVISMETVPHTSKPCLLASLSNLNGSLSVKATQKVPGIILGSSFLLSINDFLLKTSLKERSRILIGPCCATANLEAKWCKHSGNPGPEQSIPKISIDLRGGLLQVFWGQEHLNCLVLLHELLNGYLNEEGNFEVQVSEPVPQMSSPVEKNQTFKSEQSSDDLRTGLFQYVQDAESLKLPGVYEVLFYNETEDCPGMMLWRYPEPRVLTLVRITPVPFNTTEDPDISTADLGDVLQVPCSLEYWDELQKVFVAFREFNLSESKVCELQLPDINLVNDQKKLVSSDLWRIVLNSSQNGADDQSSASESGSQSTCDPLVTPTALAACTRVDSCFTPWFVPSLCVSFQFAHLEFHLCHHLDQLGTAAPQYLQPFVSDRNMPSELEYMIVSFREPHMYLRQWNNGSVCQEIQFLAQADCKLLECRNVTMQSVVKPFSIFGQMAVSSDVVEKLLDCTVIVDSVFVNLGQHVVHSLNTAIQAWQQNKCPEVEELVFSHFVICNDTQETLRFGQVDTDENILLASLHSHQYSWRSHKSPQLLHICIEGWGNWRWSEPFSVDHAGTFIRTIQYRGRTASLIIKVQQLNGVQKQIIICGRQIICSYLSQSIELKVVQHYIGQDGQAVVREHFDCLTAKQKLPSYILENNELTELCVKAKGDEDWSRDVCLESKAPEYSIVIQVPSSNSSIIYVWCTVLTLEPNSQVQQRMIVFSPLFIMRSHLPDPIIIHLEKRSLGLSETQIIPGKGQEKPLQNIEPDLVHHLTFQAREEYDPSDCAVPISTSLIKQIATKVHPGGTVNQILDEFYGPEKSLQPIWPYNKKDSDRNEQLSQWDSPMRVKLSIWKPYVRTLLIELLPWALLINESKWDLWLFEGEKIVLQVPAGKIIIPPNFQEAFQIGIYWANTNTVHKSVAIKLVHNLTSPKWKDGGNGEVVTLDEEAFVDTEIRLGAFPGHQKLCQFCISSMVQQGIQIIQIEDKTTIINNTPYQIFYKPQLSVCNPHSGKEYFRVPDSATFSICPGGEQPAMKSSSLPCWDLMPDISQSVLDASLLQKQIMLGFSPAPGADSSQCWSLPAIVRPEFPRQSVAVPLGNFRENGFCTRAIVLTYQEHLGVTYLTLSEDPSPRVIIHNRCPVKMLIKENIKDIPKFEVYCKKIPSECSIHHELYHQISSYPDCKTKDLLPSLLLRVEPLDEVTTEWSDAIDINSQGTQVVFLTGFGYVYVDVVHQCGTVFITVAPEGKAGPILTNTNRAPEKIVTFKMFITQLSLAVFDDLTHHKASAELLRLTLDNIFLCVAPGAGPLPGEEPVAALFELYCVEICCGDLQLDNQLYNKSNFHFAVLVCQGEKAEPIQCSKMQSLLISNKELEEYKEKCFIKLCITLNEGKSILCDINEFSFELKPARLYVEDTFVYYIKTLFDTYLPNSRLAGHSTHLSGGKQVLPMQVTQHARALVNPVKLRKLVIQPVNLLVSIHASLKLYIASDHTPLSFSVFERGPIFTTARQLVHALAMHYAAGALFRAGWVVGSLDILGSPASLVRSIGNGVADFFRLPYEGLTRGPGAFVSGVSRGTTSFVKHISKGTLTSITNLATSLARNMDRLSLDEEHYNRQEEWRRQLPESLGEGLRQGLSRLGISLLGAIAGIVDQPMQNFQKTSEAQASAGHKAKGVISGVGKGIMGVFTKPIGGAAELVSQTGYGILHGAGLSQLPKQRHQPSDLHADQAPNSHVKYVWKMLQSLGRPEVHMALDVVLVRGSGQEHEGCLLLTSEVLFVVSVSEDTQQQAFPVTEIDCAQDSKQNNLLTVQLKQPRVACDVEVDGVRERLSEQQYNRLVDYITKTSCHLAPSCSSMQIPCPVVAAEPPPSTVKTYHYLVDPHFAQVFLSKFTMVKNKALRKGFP
inactive: [1] 0.033 | [2] 0.016 | [3] -0.003 | [4] 0.032 | [5] -0.002 | [6] 0.009 | [7] -0.039 | [8] -0.016 | [9] 0.031 | [10] -0.01

TRAPPC13 isoform 5 (UniProt A5PLN9)
inactive: [1] 0.045 | [2] -0.061 | [3] -0.029 | [4] 0.026 | [5] 0.04 | [6] -0.051 | [7] 0.072 | [8] -0.045 | [9] 0.217 | [10] -0.099

UFL1 (UniProt O94874)
inactive: [1] -0.033 | [2] -0.035 | [3] 0.027 | [4] 0.076 | [5] 0.018 | [6] -0.045 | [7] 0.1 | [8] 0 | [9] 0.121 | [10] -0.119

TRMT2A (UniProt Q8IZ69)
inactive: [1] -0.011 | [2] -0.076 | [3] -0.045 | [4] -0.005 | [5] -0.049 | [6] -0.031 | [7] 0.084 | [8] 0.094 | [9] 0.056 | [10] -0.094
